The full ranking holds about 33,000 sequences; the median of “E-score (-0.5 to 0.5)” is about -0.021, and the highest 2% start at about 0.32. For the sample, the highest values were picked, then their nearest neighbours and some sequences at random.
Biological target: T1, Zap1 (UniProt P47043)
T1 sequence: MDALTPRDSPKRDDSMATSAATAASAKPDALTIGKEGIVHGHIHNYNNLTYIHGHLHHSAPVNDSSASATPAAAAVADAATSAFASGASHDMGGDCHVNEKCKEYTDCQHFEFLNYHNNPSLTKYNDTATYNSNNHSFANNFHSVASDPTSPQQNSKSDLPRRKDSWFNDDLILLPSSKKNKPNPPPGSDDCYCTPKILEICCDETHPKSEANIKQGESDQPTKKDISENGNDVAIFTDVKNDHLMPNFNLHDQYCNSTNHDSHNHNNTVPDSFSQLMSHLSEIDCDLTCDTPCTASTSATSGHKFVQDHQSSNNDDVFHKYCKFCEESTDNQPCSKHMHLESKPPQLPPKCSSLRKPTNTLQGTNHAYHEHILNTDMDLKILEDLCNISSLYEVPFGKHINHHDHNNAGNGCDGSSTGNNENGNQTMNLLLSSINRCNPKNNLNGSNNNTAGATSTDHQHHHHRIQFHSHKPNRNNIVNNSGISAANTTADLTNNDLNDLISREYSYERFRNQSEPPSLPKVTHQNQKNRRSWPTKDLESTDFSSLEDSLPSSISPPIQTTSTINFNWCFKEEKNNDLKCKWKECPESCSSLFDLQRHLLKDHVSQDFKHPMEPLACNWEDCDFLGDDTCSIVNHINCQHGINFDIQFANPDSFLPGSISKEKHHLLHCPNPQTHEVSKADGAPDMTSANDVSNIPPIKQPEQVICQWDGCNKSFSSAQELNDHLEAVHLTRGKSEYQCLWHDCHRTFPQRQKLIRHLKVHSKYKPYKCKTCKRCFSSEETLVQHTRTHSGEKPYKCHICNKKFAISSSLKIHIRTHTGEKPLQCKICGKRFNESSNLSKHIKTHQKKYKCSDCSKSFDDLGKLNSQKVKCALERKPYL
Test: PBM E-score (8-mer binding enrichment) (E-score (-0.5 to 0.5)); higher = stronger / more preferred TF binding
Conditions: protein concentration: 200 nM; construct: GST-full length
Method: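 Universal 'all 10-mer' protein binding microarrays (Agilent AMADID 015681) probed with GST-tagged S. cerevisiae TFs (full-length or DBD) made by in vitro transcription/translation (PURExpress), about 100-200 nM. Bound TF was detected with fluorescent anti-GST. Each ungapped 8-mer (which stands for itself and its reverse complement) is scored by the PBM enrichment score (E-score), a modified Wilcoxon-Mann-Whitney statistic from -0.5 to +0.5, computed with the Universal PBM Analysis Suite. Scale: above 0.35 generally sequence-specific binding.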

Sequence	PBM E-score
ATCATCGC	-0.0946
CCTCTGAC	0.139
CGGTCACG	0.203
GACCAGTA	0.0618
AGGGTGTC	0.304
GGTCCTAC	-0.105
AAACCTCA	0.232
ACCATAAT	0.255
CGTTAGCC	-0.0813
CACCTCTC	-0.242
GCCGCATA	0.102
CTTGGTTC	0.232
TGAACACA	0.0543
CGTCACAA	-0.0229
CTCGCGAC	0.0966
ATCCTTTG	0.161
AGTAGCGG	-0.125
GATGGTAA	0.171
GAGGTTGA	-0.00385
CGTTTGGA	0.0241
AGGTATCA	0.116
ACATACCA	-0.0785
AAAACCAC	0.197
CGGGTCAC	0.374
GGTCACGA	0.391

Sequence	PBM E-score
AAATAGCT	-0.141
AAAGTGTG	0.071
AGGGTCGC	0.364
CACCCGGA	0.235
CGGTTAAG	0.289
ATGCGTTC	-0.0993
CTCTTGCA	-0.161
AAGCGGGC	-0.335
ACGGTTAG	0.223
ACCTATAA	0.188
GCGTAACC	0.446
CGAGCGTA	-0.102
CCGTACCC	0.275
AACCAAGT	0.271
CGCAAACC	0.0968
CTTGTTGA	0.124
GGTCCTCA	0.0332
CACTACCC	0.367
AATGGTTC	0.246
ATCCTGAG	-0.0542
GGTTACCA	0.468
CACCCTCG	0.234
ACCAAGGG	0.178
ATTAATAC	0.344
TGTTAAAA	0.0204

Sequence	PBM E-score
CCCCTATA	-0.102
GCGTTACA	0.126
GGTTACTA	0.447
AGGTGGGC	-0.0375
CGGGTTTC	0.289
GCAGCACA	-0.0816
GTGACCAC	0.344
AGTGCCCG	-0.203
ATTAACTC	0.0519
ACAACCGC	0.285
CCCCTACC	0.0857
ATTAACAG	-0.102
GTCGTAAC	0.256
ACCCTTGG	0.365
CGATCTGA	-0.0395
CTACCCTC	0.35
GAGCTAGC	-0.179
GTAGCAAC	-0.0913
CATTAACC	0.379
TCCATTAA	0.13
GGGTTAAA	0.443
AGACTTAG	-0.306
CAAAGTGC	-0.0833
GACAAAGC	-0.143
TAAAGGGA	0.145

Sequence	PBM E-score
GTTGGGAA	0.0568
GCCATCCA	-0.197
CAACCCCA	0.42
CACTACCA	0.22
GAGGGGTA	0.245
TAGCAAAA	0.0555
CCCCTTGA	0.119
AATTAACT	0.0482
AGCCCTGA	-0.131
AGCAACAG	-0.195
CAGATTAA	0.118
CTGTAACA	0.00661
CGAACACA	0.085
TGGTCACA	0.231
GAGATCCA	-0.0613
TAGTTACA	0.158
TAGACATA	0.0776
CACGGGTA	0.237
ACGGTCAG	0.0381
ACCCTGCA	0.394
AACGCTGG	-0.174
CGGGTTAG	0.0706
CTTTAACC	0.405
ACCCTACC	0.364
AACCTCGG	0.302

Sequence	PBM E-score
CTACCCCA	0.139
AAGGGGGT	-0.271
GGGGTCAA	0.266
AGTCCTCC	-0.144
GAGTTGCA	-0.0948
AGGTAACG	0.19
AAGGTCCC	0.152
AACGGTCA	0.324
CCCCACCA	0.119
CCTGGTTA	0.306
GAAGGGTC	0.211
CTTAATCC	-0.131
ACACCAGT	-0.0248
AAATGACC	0.317
AGAGTCAG	-0.145
AATAACCG	0.421
AGTTAAGA	0.00562
GCGGTACA	0.13
ACCTTGCT	0.218
GCATACCA	-0.0787
CTAGGTTA	0.42
AAAGCAGG	-0.075
CCCCCTGA	-0.209
AAGGTCTC	0.162
GACCATAA	0.287

Sequence	PBM E-score
GTTATAAC	0.401
ACAAGGGT	0.387
GCCTACTA	-0.0183
ACCTTTAG	0.348
AGGTCACT	0.25
CAGATTTC	-0.097
AACTAACG	0.166
GCAACCAA	0.231
GAAATAAC	0.221
TCGTACCA	0.149
ACCGCAAT	0.319
ATGAGCGG	-0.167
AAATACCG	0.162
GTTGTATA	0.117
GAAGCCCC	-0.272
AAAAAGGT	0.403
AGTACTTC	0.148
GCAGGGTA	0.373
CCAAAGGG	0.267
AGTTATGC	0.0469
CCTAACTA	0.135
GGCCTCGA	0.00761
ACCTCAAA	0.326
CACAGAGA	-0.0512
CTACCCGA	0.25

Sequence	PBM E-score
AACAGATG	-0.00675
AGCGACCG	-0.13
AAAAGCGT	-0.06
AATGTTAA	-0.132
AGAGGGTC	0.213
GCAACCTA	0.106
CCCTCGAG	0.159
GCAGCTGC	-0.246
ACCAGCGC	-0.0562
AAAGGGGG	-0.385
CCGGTACC	0.414
AACTACCT	0.286
AACCCTGC	0.385
CCAAGATC	-0.0112
AAGACCCG	0.0601
AACCACAG	0.233
AAGGTTTC	0.206
AACCCAAA	0.35
CCAGAAGA	-0.0769
ACCTTGAC	0.266
GCCACTAC	-0.0479
CCGATCGG	0.13
AGAACCCC	0.294
ATGTACCC	0.216
AACCACAA	0.34

Sequence	PBM E-score
AATGTCTA	0.00891
GGCCAGCC	-0.142
GTGCACGA	0.0644
CAGCCCAG	-0.177
CAACCTTC	0.313
GCCGCGAA	-0.0427
CGACCTCA	0.081
AGTTATAA	0.193
AGCAGAAT	0.0481
GGTACCAC	0.362
CACGGTTA	0.372
CCATAAAA	0.12
CTAGCTCC	-0.246
TGGTAACA	0.0812
ACGGTCAT	0.359
ATTCTTGA	0.0771
CATAGCTA	-0.113
CAAGGACA	-0.0888
TCCGCGAA	0.05
GTGGGGTA	0.368
CTCCGAAC	-0.196
ACCTACAA	0.178
AACCTTAC	0.318
AACCTATA	0.374
CCCCAGGG	0.319

Sequence	PBM E-score
CATCAAGG	0.0235
GCCGAGGC	-0.0423
GAAGTGGC	-0.106
CTGACCTC	0.194
AAAACCCC	0.276
AAGGGGTA	0.334
CGGGATCC	-0.0153
CGGGTTTA	0.205
AGTTACGA	0.226
AAGTACCT	0.213
CGTACTTC	-0.125
AAAGGGGC	-0.00977
GTTGCCGA	-0.0812
CCGGTACA	0.149
ACCCCTGC	0.167
AACTGCCG	-0.0311
AACGGTCG	0.114
ATCCTTGG	-0.139
CCAGGTAC	0.17
GAGACCAC	0.15
AGTAACGA	0.0604
AAGGTAAC	0.432
AAGCACTC	-0.146
GGAGTTAC	0.137
AGTCATGA	0.0992

Sequence	PBM E-score
ACGTAAGG	-0.112
GCGGGGCC	-0.0181
CGCCACTA	-0.111
AGTGTCGA	0.127
AACCTCTA	0.351
ATCCAGAA	0.159
CATGAAAC	0.0838
ACCCTGAA	0.399
AACTACCA	0.179
CCCTTATA	0.15
GGGACCCA	0.198
GGGTTGGA	0.16
AGCAATGC	-0.0926
CATCTTAA	-0.0359
CGTACCCA	-0.0471
GCGTACCC	0.106
ACCCTGTC	0.193
TAAGTTCA	0.0427
GCTATGAA	-0.0097
TAGGTTGA	0.101
CGGGTGTA	0.0123
GGTCATAA	0.379
CGTGACCC	0.418
GAGGTTAA	0.429
ATACCTCG	0.338

Sequence	PBM E-score
CACAGTTC	-0.0558
GAGCACGA	-0.0755
AACGGTTA	0.397
ATGGTCAA	0.245
ACCTTTGG	0.236
ACATTTGC	-0.00108
CCAGGGGA	-0.0512
AGTAATAT	0.178
ACCCTGCC	0.186
ACCCTATA	0.354
CGCCCAGC	-0.209
CGCCAATC	-0.11
ACCCTCCC	0.339
CGTTAGAG	-0.109
ACCCCATG	0.255
CATGGTTC	0.132
ACCTAGGT	0.26
CAGCAGCA	-0.198
TAGGTTAA	0.319
AACCACTC	0.289
AGAGGTTG	0.218
ACCTCAAG	0.251
ACCCTGTG	0.367
CTTCCCAA	-0.213
CGGGACAA	-0.0695

Sequence	PBM E-score
AAATGGGT	0.265
CTTATATA	0.27
ACCATAAG	0.0852
AACAGGCG	-0.32
TACAGCCA	-0.0777
CCCCCAAA	-0.22
GCTGGTTA	0.329
GACCTCGA	0.277
CGTGGTTA	0.348
AACCGGTC	0.14
GTGAGCGA	0.1
AACTGTTC	-0.0321
CCTAACCC	0.264
ACTATGGC	-0.0314
CAACCCGA	0.355
ACAACCTG	0.23
GGGGTATA	0.182
CACCCTAC	0.328
CCAGGGGG	-0.095
AGCCCTAC	-0.12
GCTTCAGA	-0.167
CTAGACTC	-0.231
CGGGGCTA	-0.15
ACTGGGAG	-0.25
GGGGCCTA	-0.136

Sequence	PBM E-score
ACCCCCAT	0.0539
AGGTACTC	0.261
GGTAGTTA	0.339
ATGACCCC	0.385
ACAAGCCG	-0.223
AAAGGGTC	0.363
AACCCTCA	0.383
GGGGGTTA	0.0334
CCTTAAGA	0.155
ACCCTTTC	0.298
AGGTTGCC	0.088
ATGGTAAT	0.239
CAAGTGTA	-0.0404
CCCCTCGC	0.0553
AAAAGGTC	0.367
ATGAGCGC	-0.0149
ACCAAATC	0.0501
CACCCACA	0.168
ACGGTCAA	0.177
AGCTTAAA	0.0882
AGCAAGCG	-0.192
ACCTTGGA	0.195
GCTAATCC	-0.0663
ACGATGCG	-0.223
TATGTGGA	-0.0214

Sequence	PBM E-score
CGGTAACG	0.0507
CGGTTACC	0.444
CTAGGTCA	0.117
GTAGGTGA	0.0614
ACCCTTAT	0.404
AATAACCC	0.466
CTGGGGTA	0.269
CGTCATTA	-0.145
GAATAACC	0.438
CTGAGCCC	-0.179
GACAACTC	-0.0129
GTAGGTAA	0.199
GCTTTAAC	0.186
TACCATAA	0.367
AACTACCC	0.391
CCCCCGAA	-0.164
CGCCCTAG	-0.00248
GCAACCAC	0.269
GCCTTTGA	0.0766

Source: the supplement of paper PMC3334620
